PubChem BioAssay

Test: anti-His antibody binders, primary screen, artefact control for SMM control protein annotation, biochemical, small-molecule microarray, 635 nm fluorescence (AID 1128);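 also: score merges feature fluorescence with signal-to-noise for each printed compound spot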
Details: anti-His Alexa647 antibody binding, higher = more signal

Structure (SMILES) | composite z-score
COC(=O)[C@@]1(Cc2ccc(OC)cc2)[C@H]2c3cc(C(=O)N4CCCC4)n(Cc4nc5ccccc5[nH]4)c3C[C@H]2CN1C(=O)c1ccccc1 | 2.01
COc1ccc(NC(=O)O[C@H]2[C@H](OC(=O)c3cc4ccccc4[nH]3)[C@@H](OC(=O)c3cc4ccccc4[nH]3)[C@@H](OC)O[C@@H]2CO)cc1 | 1.23
C=C(CCCC)C(=O)CC[C@@H](OC(C)=O)c1ccc(CO)o1 | 0.184
O=C1[C@H]2C=C(I)[C@H](C[C@@H]2OCCCCO)[C@@]12CO2 | -0.276
COCCCNC(=O)[C@@]1(Cc2ccccc2)N=C(c2ccc(OCCCO)cc2)O[C@H]1c1ccccc1CN=[N+]=[N-] | 2.82
CN(C)CCCCCCNC(=O)[C@@H]1C[C@@H]2C(=O)N3CCC[C@H]3C(=O)N2[C@@H]1c1ccc(O)cc1 | 3.06
COc1ccc([C@H]2C[C@H]3C(Br)=C[C@@]2(CO)C(=O)[C@]32CO2)cc1 | -0.436
C=CCNC(=O)[C@@H]1[C@H]2C(=O)O[C@H](c3ccccc3)[C@H](c3ccccc3)N2[C@H](c2ccc(OCCO)cc2)[C@@]12C(=O)N(C(=O)OCCOC)c1ccc(C#CCNC(N)=O)cc12 | 1.26
CS(=O)(=O)CCOC(=O)C1=CC(CCCO)=CC(c2ccc(CN3CCCC3)cc2)N(Cc2cccc(OC(F)(F)F)c2)C=C1C(=O)OCCS(C)(=O)=O (stereo unspecified) | 1.26
COCCOC(=O)N1C(=O)[C@@]2(c3cc(C#CC4(O)CCCCCC4)ccc31)[C@H](C(=O)Nc1nc3ccccc3s1)[C@H]1C(=O)O[C@H](c3ccccc3)[C@H](c3ccccc3)N1[C@@H]2c1ccc(OCCO)cc1 | 0.553
[N-]=[N+]=Nc1ccccc1C[C@]1(C(=O)NCC(O)CO)N=C(c2ccc(OCCCO)cc2)O[C@H]1c1ccccc1 (stereo partly specified) | 1.91
[N-]=[N+]=NCc1ccccc1C[C@@]1(C(=O)NCC(O)CO)N=C(c2ccc(OCCCO)cc2)O[C@@H]1c1ccccc1 (stereo partly specified) | 1.86
C=CCN1C(=O)[C@]2(O[C@H](CCO)[C@@H]([Si](C)(C)c3ccc(OC)cc3)[C@@H]2C)c2cc(N(C=O)c3ccccc3)ccc21 | 0.896
Cc1ccc(S(=O)(=O)N2C[C@@H](C(=O)O)[C@H](Sc3ccccc3)C[C@H]2c2ccccc2)cc1 | 0.617
COC(=O)[C@]1(Cc2ccccc2)N=C(c2ccc(OCCCO)cc2)O[C@@H]1c1ccccc1N=[N+]=[N-] | 1.15
C=CC[C@]1(C(N)=O)N=C(c2ccc(OCCCO)cc2)O[C@H]1c1ccccc1 | 1.3
[N-]=[N+]=Nc1ccccc1[C@H]1OC(c2ccc(OCCCO)cc2)=N[C@@]1(Cc1ccccc1)C(=O)N1CCOCC1 | 2.22
O=C1NC(=O)C2C1C=CC(C(O)c1ccc(-c3ccccc3)s1)N2Nc1ccc(Cl)cc1Cl (stereo unspecified) | 0.752

Structure (SMILES) | composite z-score
NCCCCCNC(=O)[C@H]1C[C@H]2C(=O)N3CCC[C@H]3C(=O)N2[C@H]1c1ccc(O)cc1 | 0.695
CC(=O)n1cc(C(O)C2C=CC3C(=O)NC(=O)C3N2Nc2ccccn2)c2ccccc21 (stereo unspecified) | 0.426
CO[C@H]1O[C@H](CO)[C@@H](OC(=O)Nc2cccc(F)c2)[C@H](OC(=O)Nc2ccccc2)[C@H]1OC(=O)Nc1ccccc1 | 2.02
CO[C@H]1O[C@H](CO)[C@@H](OC(=O)Nc2ccccc2-c2ccccc2)[C@H](OC(=O)Nc2ccccc2-c2ccccc2)[C@@H]1OC(=O)Nc1ccccc1-c1ccccc1 | 0.747
O=C(NCc1ccccc1)[C@@H]1c2ccccc2C(=O)N(C2Cc3ccccc3C2)[C@H]1c1ccc(CO)cc1 | 0.526
O=C1C2C=CC(C(O)c3ccc(-c4ccccc4)s3)N(Nc3ccccc3)C2C(=O)N1c1ccccc1 (stereo unspecified) | 2.17
Cc1c(NC(=O)/C(C#N)=C/c2cccc([N+](=O)[O-])c2)c(=O)n(-c2ccccc2)n1C | 0.551
O=C1C2C=CC(C(O)c3c(F)cccc3Cl)N(Nc3ccccc3F)C2C(=O)N1c1ccccc1 (stereo unspecified) | 0.236
NCCCCCCNC(=O)[C@H]1C[C@H]2C(=O)N[C@@H](Cc3ccccc3)C(=O)N2[C@H]1c1cccc(OCCO)c1 | 0.786
CN(C)CCCC[C@@H]1NC(=O)[C@H]2C[C@@H](C(=O)NCCCCCN)[C@@H](c3cccc(OCCO)c3)N2C1=O | 2.91
O=C(NCCN1CCOCC1)[C@@H]1c2ccccc2C(=O)N(Cc2cc(C(F)(F)F)cc(C(F)(F)F)c2)[C@H]1c1ccc(CO)cc1 | 0.537
COc1ccc([Si](C)(C)[C@@H]2[C@@H](CC(=O)N3Cc4ccccc4C[C@H]3CO)O[C@]3(C(=O)N(Cc4cccc(N5CCC5=O)c4)c4ccccc43)[C@H]2C)cc1 | 0.887
CN1C(=O)C2C=CC(C(O)c3c(F)cccc3Cl)N(NC(=O)OC(C)(C)C)C2C1=O (stereo unspecified) | 1.11
O=C1OCCC/C=C\[C@H]2OC34C=CCN(c5ccc6ccccc6c5)C(=O)[C@H]3N(CCCCCO)C(=O)[C@@H]4C12 (stereo partly specified) | -0.268
COc1ccc([Si](C)(C)[C@H]2[C@H](CC(=O)N3CCC[C@H]3CO)O[C@@]3(C(=O)N(Cc4cccc(N5CCOC5=O)c4)c4ccccc43)[C@@H]2C)cc1 | 1.3
COCC(=C=CC[C@H](O)c1cccc(OCCO)c1)CCO | -0.115
C=CCC(OC(C)=O)[C@@H]1[C@@H](N(Cc2ccc(-c3cccc(C(F)(F)F)c3)o2)C(=O)c2cccc3ccccc23)c2cc(OCCCO)ccc2N1C(=O)Cc1ccc2ccccc2c1 (stereo partly specified) | 0.383
COCCOC(=O)N1C(=O)[C@@]2(c3ccccc31)[C@H](C(=O)N1CCCCCCC1)[C@H]1C(=O)O[C@H](c3ccccc3)[C@H](c3ccccc3)N1[C@@H]2c1ccc(OCCO)cc1 | 3.77
